This is an account of results in PubChem BioAssay (EPA / NIEHS).

The structures appear in SMILES notation. Calls of active or inactive are those of the source. The calls were made as follows: active = hit-call score of the fitted dose curve at least 0.9, where 1 is the maximum; inactive = score below 0.9.

The assay can be described thus: ATG_TGFb_CIS: Attagene CIS-FACTORIAL HepG2 Assay for human Transforming Growth Factor (TGF) (AID 2282967). Particulars: HepG2 Attagene CIS TGFb reporter, mRNA transcription; actives raise or lower the signal. The procedure:
ATG_CIS is a cell-based, multiplexed-readout assay that uses HepG2, a human liver cell line, with measurements taken at 24 hours after chemical dosing in a 24-well plate.ATG_TGFb_CIS is one of 52 assay component(s) measured or calculated from the ATG_CIS assay. It is designed to make measurements of mRNA induction, a form of inducible reporter, as detected with fluorescence intensity signals by Reverse transcription polymerase chain reaction (RT-PCR) and Capillary electrophoresis technology.Data from the assay component ATG_TGFb_CIS was analyzed into 1 assay endpoint. This assay endpoint, ATG_TGFb_CIS, was analyzed with bidirectional fitting relative to DMSO as the negative control and baseline of activity. Using a type of inducible reporter, measures of mRNA for gain or loss-of-signal activity can be used to understand the reporter gene at the transcription factor-level as they relate to the gene TGFB1. Furthermore, this assay endpoint can be referred to as a primary readout, because this assay has produced multiple assay endpoints where this one serves a reporter gene function. To generalize the intended target to other relatable targets, this assay endpoint is annotated to the growth factor intended target family, where the subfamily is transforming growth factor beta.
Human liver HepG2 cells are transiently transfected with multiple reporter transcription units (MRTUs) in 6-well plates using FuGene 6 reagent (Roche; 3 ml FuGene/1 mg DNA). The MRTU constructs are regulated by a cis-regulating element (promoter). […] A major difference between the CIS and TRANS system is that in CIS activities of endogenous TFs are measured, whereas the TRANS assay evaluates changes in activities of exogenous, chimeric NR-Gal4 proteins. […] At the end of 24 hour incubation, total RNA was isolated using TriZol reagent (Invitrogen). The isolated RNA is then reverse-transcribed using oligo(dT) primer and Mo-MLV reverse transcriptase (Invitrogen) with DNAse I (Ambion) treatment for 30 min. The one-tenth of the produced cDNA was amplified by PCR using Taq DNA polymerase (Invitrogen) and two reporter sequence-specific primers. The PCR products were fluorescently labeled by primer extension with 6-arboxyfluorescein (6-FAM) 5'-labeled reporter sequence-specific primer (2 min at 95 C, 20 s at 68 C and 10 min at 72 C) and these products were digested with 5U of HpaI (New England Biolabs) for 2h at 37 C. The fragments were purified using Qiaquick PCR columns (Qiagen), analyzed on an ABI 3130xL genetic analyzer (Applied Biosystems) with peak positions identified by using a set of X-rhodamine (ROX)-labeled MapMarker1000 molecular weight standards (BioVentures). The raw capillary electrophoresis data was processed using Attagraph software (Attagene).
As to `CN(C)c1ccc(C(c2ccccc2)c2ccc(N(C)C)cc2)cc1`, the result was inactive.
Take `CCC(C)(CCC(C)C)C(=O)O` (stereo not given): the call was inactive.
Regarding `O=C(CC(C(=O)OC1CCCCC1)S(=O)(=O)O)OC1CCCCC1` (stereo not given), the outcome was inactive.
Same read-out and setting: next, `NC(N)=Nc1nc(CSCCC(N)=NS(N)(=O)=O)cs1`: “inactive”; `COCCCN`: “inactive”; `O=C(O)c1cc(Cl)cc(Cl)c1O`: “inactive”.
In the case of `CCCCCC1CCCC(=O)O1` (stereo not given), the compound was classed as inactive.
`CC(C)CC(=O)CC(C)C`: the call was inactive.
The same measure, in the same setting: next, `COC(=O)[C@]1(C)CCC[C@@]2(C)[C@H]1CC=C1C=C(C(C)C)CC[C@@H]12`: “inactive”.
The same measure, in the same setting: next, `Cc1cc(O)cc(C)c1Cl`: “inactive”.
Same read-out and setting: as for `O=S(=O)(O)c1cccc2ccccc12`, the entry is “inactive”.
As for `CC/C=C/CCO`, the compound was classed as inactive.
As for `CNC[C@H](O)[C@@H](O)[C@H](O)[C@H](O)CO`, the result was inactive.
In the case of `CCCCNC(N)=O`, the outcome was inactive.
For the compound `CCCCC(CC)COC(=O)CS` (stereo not given), the compound was classed as inactive.
Consider `C=CCOC(=O)C(=C)C`, for which the compound was classed as inactive.
The term AC50 denotes the concentration giving half of the maximal activity seen. Take `CCCCCCCCCCCCCCCCCC[N+](C)(C)C`: the concentration at half-maximal activity (AC50) is 6.12 µM (active).
On to `NC(=O)c1ccc(N)cc1`, for which the compound was classed as inactive.
In the case of `N#CCN(CC#N)CCN(CC#N)CC#N`, the call was inactive.
`C[Si](C)(C)O[Si](C)(C)O[Si](C)(C)C`: the compound was classed as inactive.
`OCCN(CCO)c1cccc(Cl)c1`: the result was inactive.
Take `CO[Si](CCCNCCN)(OC)OC`: the call was inactive.
The same measure, in the same setting: next, `CN(C)N=Nc1ccccc1`: “inactive”; `CCC(C)C1N=C(C)C(C)S1` (stereo not given): “inactive”; `CNC(=C[N+](=O)[O-])NCCSCc1csc(CN(C)C)n1`: “inactive”.
Consider `Cc1ccccc1S(=O)(=O)O`, for which the outcome was inactive.
Still for that read-out and setting: next, `CCOc1ccc2c(c1)C(C)CC(C)(C)N2` (stereo not given): “inactive”; `Oc1ccc(Oc2ccccc2)cc1`: “inactive”.
In the case of `CCC(=O)OCc1ccc(OC)cc1`, the outcome was inactive.
For `Nc1nnc(-c2ccc([N+](=O)[O-])o2)o1`, the outcome was inactive.
As for `O=C(O)c1ccccc1C(=O)O`, the compound was classed as inactive.
With `Cc1cc(C)c(S(=O)(=O)O)cc1N=Nc1cc(S(=O)(=O)O)c2ccccc2c1O`, the compound was classed as inactive.
For `CN1CCCC1`, the compound was classed as inactive.
For `C=C(C)C(=O)OCC1CCCO1` (stereo not given), the compound was called inactive.
In the case of `c1ccc(CNc2ncnc3nc[nH]c23)cc1`, the outcome was inactive.
As to `CCCC(=O)OC/C=C(\C)CCC=C(C)C`, the call was inactive.
Still for that read-out and setting: as for `CN(C)CCC(c1ccc(Cl)cc1)c1ccccn1` (stereo not given), the entry is “inactive”; as for `CCCCOC(=O)COc1ccc(Cl)cc1Cl`, “inactive”.
As to `C1=CCC=C1`, the compound was called inactive.
The same measure, in the same setting: next, `F[B-](F)(F)F`: “inactive”.
